# In PubChem BioAssay AID492956 (The Scripps Research Institute Molecular Screening Center, 2010):
# Screen size: about 340,000 compounds; about 3,300 (0.97%) were called active. The sample as a whole holds a higher share of actives than the screen did. Values without a mark were called inactive.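 Rule for the calls: active = inhibition above the mean over all tested compounds plus 3 SD (cut at about 30% in these data); inactive = the rest.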
# Target: Platelet-activating factor acetylhydrolase 2, cytoplasmic (Homo sapiens) (UniProt Q99487)
# Assay: PAFAH2 enzyme inhibitors, primary screen, biochemical, fluorescence polarization, human (AID 492956);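 note: inhibitors block probe labeling of enzyme so polarization drops; 0% = enzyme with DMSO and 100% = wells lacking PAFAH2 protein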
# Details: recombinant PAFAH2, FP-rhodamine activity probe, at 3.39 µM, stronger effect = higher value
row,Compound,inhibition
1,COc1cc(/C=C/C(=O)OCC(=O)NC2CC2)cc(OC)c1OC,9.4%
2,O=C(COC(=O)c1ccco1)NCc1ccc(Cl)cc1,24.3%
3,Clc1ccc(C2[C@H]3CN(CC4CCCCC4)[C@H](c4ccccc4)C34CC2(c2cccnc2)C4)cn1 (some centres not stated),-11.3%
4,CC(C)(C)c1ccc(Cn2nnc3c(=O)[nH]c(C4CCCN(C(=O)c5ccco5)C4)nc32)cc1 (configuration not stated),-1.16%
5,CCOc1ccc(NC(=O)COc2ccc(C(=O)NC3CCCc4ccccc43)cc2OC)cc1 (configuration not stated),-2.16%
6,C=CCOc1ccc(C(=O)Nc2ccccc2C(=O)N2CCCC2)cc1,7.79%
7,CCOC(=O)C1=C(CNC2CCCCC2)NC(=O)NC1c1cc(C)ccc1C (configuration not stated),-10.1%
8,Cc1cc(-n2cnc(-c3cn(C)nc3C)n2)no1,2.99%
9,CC(C)(C)NC(=O)CSc1nnc(NC(=O)CCc2ccccc2)s1,0.99%
10,COc1ccc(Cl)cc1C(=O)OCC(=O)NCc1cccs1,1.83%
11,Cc1c(C)c2c(OCC(=O)NCCCO)cc3c(c2oc1=O)CCC(C)(C)O3,72.5% (active)
12,Oc1c(Cl)cc(Cl)c(Cl)c1Cc1c(O)c(Cl)cc(Cl)c1Cl,49.4% (active)
13,CC(C)C(=O)NCC(c1cccs1)S(=O)(=O)c1ccc(F)cc1 (configuration not stated),-6.08%
14,O=[N+]([O-])c1ccc(Oc2ccc(F)cc2Br)c2ccncc12,-2.87%
15,CCOc1cc(-c2conc2N)cc(OCC)c1OCC,-0.29%
16,Cc1ccc(NC(=O)C(=O)NCC2CCN(C(=O)c3cccc([N+](=O)[O-])c3)CC2)cc1,3.36%
17,Cc1ccc(NC(=S)Nc2ncccc2C)c(C)c1,-4.32%
18,Cc1cnc(NC(=O)C2CCCC2)s1,1.44%
19,O=[N+]([O-])c1cc(S(=O)(=O)NCCc2ccccn2)ccc1Cl,4.86%
20,CC(=O)c1c(N2CCN(c3ccc(F)cc3)CC2)nc(=S)n(-c2ccccc2)c1C,-5.81%
21,Cc1cc(OCCCC(=O)Nc2cc(S(=O)(=O)N3CCOCC3)ccc2N2CCOCC2)ccc1Cl,8.81%

row,Compound,inhibition
1,O=C(OCc1nc2ccccc2[nH]1)C1CCCCC1,59.9% (active)
2,CN(C)C(=O)c1ccc(NC(=O)COC(=O)c2cc3c(s2)CCCCC3)cc1,22.8%
3,CC(=O)Oc1ccc(-c2nc3c(C)cccc3c(=O)o2)cc1,40.7% (active)
4,Cc1ccc(NC(=O)C2CCCN2C(=O)OCc2ccccc2)cc1C (configuration not stated),-10.9%
5,CC(=O)Nc1cccc(C(=O)OCC(=O)NCc2cc(C)c(O)c(C)c2)c1,7.09%
6,N#Cc1ccccc1Sc1ccccc1C(=O)OCC(=O)NC1CCCCC1,31% (active)
7,CC(=O)Nc1ccccc1OC(=O)N1CCOCC1,7.14%
8,Cc1cc(C)cc(NC(=O)COC(=O)c2cc(C)oc2C)c1,60.9% (active)
9,O=C(COC(=O)c1ccc2ncsc2c1)Nc1ccc(Cl)cc1,81.4% (active)
10,CCN(C(=O)CSc1nnnn1-c1ccc(OC)cc1)C1CCS(=O)(=O)C1 (configuration not stated),4.1%
11,Cc1ccc(S(=O)(=O)N(C)C)cc1NC(=O)COC(=O)c1c(C)noc1C,-9.47%
12,Cc1sc(NC(=O)c2ccc3ncsc3c2)c(C(N)=O)c1C,1.28%
13,CCc1ccc(N2CC(O)=C(c3nc4ccccc4c(=O)[nH]3)C2=N)cc1,-1.39%
14,O=C(NCc1ccc(F)cc1)C(c1ccccc1)N(C(=O)c1csnn1)C1CC1 (configuration not stated),2.95%
15,Cc1oc2cc(Br)c(O)c(Br)c2c1C(=O)c1ccccc1,59.6% (active)
16,Cc1cc(=O)n2nc(N3CCCC3C(=O)NCCCN3CC(C)CC(C)C3)sc2n1 (configuration not stated),-2.55%
17,COc1cc(C(=O)NN(CCC#N)C2=NS(=O)(=O)c3ccccc32)cc(OC)c1OC,4.52%
18,O=C(COC(=O)CCOc1ccccc1)Nc1cc(S(=O)(=O)N2CCCCC2)ccc1Cl,-0.76%
19,C[C@@H]1CC[C@]2(O[C@@H](CCO)C[C@H](O)[C@H]2O)O1,-8.93%
20,N/C(=N\OS(=O)(=O)c1cccc([N+](=O)[O-])c1)c1ccncc1,-0.37%
21,COc1ccc(C(=O)NCC(=O)N/N=C/c2ccc([N+](=O)[O-])o2)cc1OC,0.4%

row,Compound,inhibition
1,CCN(CC)S(=O)(=O)c1ccc2nc(CSc3nnnn3-c3ccc(O)cc3)[nH]c2c1,-3.11%
2,CC1(C)C2CCC1(CS(=O)(=O)NCCc1c[nH]c3ccccc13)C(=O)C2 (configuration not stated),4.84%
3,COC(=O)CCSc1nccn1Cc1ccccc1,3.07%
4,CC(CO)NCC12CC3CC(CC(C3)C1)C2 (configuration not stated),-2.32%
5,O=C1/C(=C/c2cccs2)CCC1C1CCCC1 (configuration not stated),5.54%
6,COc1ccc(/C=C/C(=O)OCC(=O)Nc2cccc(Oc3ccccc3)c2)c(OC)c1,44.5% (active)
7,Cc1ccc(NC(=O)COC(=O)C2C3CC4OC(=O)C2C4C3)cc1Cl (configuration not stated),88.2% (active)
8,C/C=N/NC(=O)CCCC(=O)N/N=C/C,-3.09%
9,CCc1cccc(C)c1NC(=O)COC(=O)CC1CCCC1,68.3% (active)
10,CCOC(=O)c1ccc(NC(=O)CNC(=O)c2ccco2)cc1,1.1%
11,C=CCOc1ccc(/C=C/C(=O)OCC(=O)NC(C)c2ccc(F)cc2)cc1 (configuration not stated),33.1% (active)
12,O=C(COC(=O)c1ccc2c(c1)OCCO2)NCc1ccccc1Cl,85.4% (active)
13,COc1ccccc1N1CC(C(=O)Nc2ccc(S(=O)(=O)N3CCOCC3)cc2)CC1=O (configuration not stated),2.45%
14,CCS(=O)(=O)c1ccc(O)c(NC(=O)COc2ccc(Cl)cc2)c1,75.6% (active)
15,CN(C)c1ccc2c(=O)[nH][nH]c(=O)c2c1,0.81%
16,CC(C)(C)c1ccccc1NC(=O)CN1C(=O)NC2(CCCC2)C1=O,-2.59%
17,OCC[C@H]1C[C@H](O)[C@@H](O)[C@]2(Cc3ccccc3CO2)O1,8.82%
18,O/N=C(\C[n+]1ccccc1)c1ccc(Br)cc1,-4.24%
19,Cc1cccc(C(=O)OCC(=O)Nc2ccc(F)cc2)c1,84% (active)
20,Cc1ccc(-n2nc(N)c3c(=O)oc(N(C)C)nc32)cc1,55.9% (active)
